Assay results reported in the supplement of paper PMC10849652.
The full data set covers some 8,800 targets. This sample favours those with a hit. About 0.5% of all pairs of compound and target were hits.

Tests used:
Assay in all cases: log2 fold change, soluble protein after heating vs DMSO (PISA); higher = thermal stabilisation; K562 lysate, 10 uM; active = over 0.2 and 3.5 SD of the protein, either way, in both replicates (recomputed)
[1] = compound: C#Cc1cccc(Nc2ncnc3cc(OCCOC)c(OCCOC)cc23)c1 [erlotinib]
Method in brief: (§1)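 A 30 min treatment with 10 μM compound was applied to crude K562 extract at 1 mg/mL protein in PBS pH 7.4 with 1 mM MgCl2. Heating for 3 min spanned 48°C-58°C, after which aliquots were pooled, adjusted to 0.5% NP-40 at 4°C and spun at 21,000xg for 90 min. TMTpro 16plex LC-MS/MS of the supernatant, with channel sums equalised, gave values recorded as log-two fold change in thermal stability against solvent controls, from duplicates.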

[2] = compound: C1=CC(=CC=C1C2=NC3=C(N2)C=C(C=C3)C(=O)N)OC4=CC=C(C=C4)Cl
Method in brief: as §1

[3] = compound: C1=CC=C(C=C1)C2=NC(=C(N2)C3=CC=NC=C3)C4=CC(=C(C=C4)Cl)O
Method in brief: as §1

[4] = compound: C1COCCN1CCN2C3=CC=CC=C3N=C2NC(=O)C4=CC(=CC=C4)[N+](=O)[O-] [IRAK-1-4 Inhibitor I]
Method in brief: as §1

[5] = compound: CC(=O)c1cnc2ccc(-c3cc(Cl)c(O)c(Cl)c3)nc2c1N[C@H]1CC[C@H](CN(C)C)CC1
Method in brief: as §1

[6] = compound: CC(C)(C)Cn1c(N)nc2ccc(-c3[nH]c(C(C)(C)C)nc3-c3ccc(F)cc3)nc21 [ralimetinib]
Method in brief: as §1

[7] = compound: CC(C)(O)CC(=O)NCCn1ccc2ncnc(Nc3ccc(Oc4cccc(C(F)(F)F)c4)c(Cl)c3)c21
Method in brief: as §1

[8] = compound: CC(C)C1=C2N=C(C=C(N2N=C1)NCC3=CC=CC=C3)NCCCCCCN
Method in brief: as §1

[9] = compound: CC1=C(C(CC(=O)N1)C2=CC=C(C=C2)C(F)(F)F)C(=O)NC3=C(C=C4C(=C3)C=NN4)F
Method in brief: as §1

[10] = compound: CC1=C(C2=C(C=C1)C(=O)C3=CC=CC=C3N2CCCN)C
Method in brief: as §1

[11] = compound: CC1=C(C=C(C=C1)NC(=O)C2=CC(=CC=C2)C(C)(C)C#N)NC3=CC4=C(C=C3)N=CN(C4=O)C
Method in brief: as §1

[12] = compound: CC1=C(C=C(C=C1)NC(=O)C2=CC(=CC=C2)N(C)C)NC(=O)C3=CC=C(C=C3)O
Method in brief: as §1

[13] = compound: CC1=CC=C(C=C1)SC2=C3C=C(SC3=CN=C2)C(=O)N
Method in brief: as §1

[14] = compound: C/C(=N\NC(=O)C1=CC(=CC=C1)S(=O)(=O)N2CCOCC2)/C3=C(C=CC(=C3)Cl)O
Method in brief: as §1

[15] = compound: C1=CC2=C(C=CC(=C2)/C=C\3/C(=O)NC(=NCC4=CC=CS4)S3)N=C1
Method in brief: as §1

[16] = compound: C1=CC2=NC=CN=C2C=C1/C=C/3\C(=O)NC(=O)S3
Method in brief: as §1

[17] = compound: C1=CC=C2C(=C1)C3=NNC4=CC=CC(=C43)C2=O
Method in brief: as §1

[18] = compound: C1CCN(C1)C(=O)NC2=CC=CC(=C2)NC3=NC=C(C(=N3)NCCC4=CN=CN4)Br
Method in brief: as §1

[19] = compound: C1CN(CCC1(CC2=CC=C(C=C2)Cl)N)C3=NC=NC4=C3C=CN4
Method in brief: as §1

[20] = compound: C=CC(=O)N1CCC[C@@H](n2nc(-c3ccc(Oc4ccccc4)cc3)c3c(N)ncnc32)C1 [ibrutinib]
Method in brief: as §1

Measured: log2 fold change

CDC25A (UniProt P30304)
Sequence of UniProt P30304 (P30304 whole entry, looked up): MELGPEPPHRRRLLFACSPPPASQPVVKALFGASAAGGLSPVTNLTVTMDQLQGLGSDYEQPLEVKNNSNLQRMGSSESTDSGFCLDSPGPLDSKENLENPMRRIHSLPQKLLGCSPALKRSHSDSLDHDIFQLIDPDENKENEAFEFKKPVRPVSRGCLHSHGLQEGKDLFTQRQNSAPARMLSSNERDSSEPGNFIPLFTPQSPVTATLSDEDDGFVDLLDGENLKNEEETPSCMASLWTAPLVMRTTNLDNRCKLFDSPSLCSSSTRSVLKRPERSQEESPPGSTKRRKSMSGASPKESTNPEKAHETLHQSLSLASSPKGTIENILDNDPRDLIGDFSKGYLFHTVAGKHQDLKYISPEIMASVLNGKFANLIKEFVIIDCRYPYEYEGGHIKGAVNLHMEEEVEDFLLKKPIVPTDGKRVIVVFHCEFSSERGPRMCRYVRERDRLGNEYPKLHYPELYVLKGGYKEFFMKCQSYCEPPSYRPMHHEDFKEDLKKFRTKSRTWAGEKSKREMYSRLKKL
inactive: [1] 0.016 | [2] 0.085 | [3] 0 | [4] 0.052 | [5] -0.009 | [6] 0.014 | [7] -0.044 | [8] 0.019 | [9] -0.017 | [10] 0.012 | [11] 0.087 | [12] 0.015 | [13] 0.002

CHCHD7 isoform 4 (UniProt Q9BUK0)
Sequence of UniProt Q9BUK0 (Q9BUK0 whole entry, looked up): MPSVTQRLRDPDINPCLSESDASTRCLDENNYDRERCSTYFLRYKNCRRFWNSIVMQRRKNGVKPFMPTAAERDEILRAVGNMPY
inactive: [14] -0.158 | [15] 0.048 | [16] 0.014 | [3] 0.046 | [17] -0.012 | [18] 0.006 | [19] 0.072 | [4] -0.025 | [20] -0.109 | [5] 0.008 | [6] -0.038 | [7] -0.014 | [9] 0.116 | [10] 0.002 | [11] -0.025 | [12] 0.024 | [13] -0.061

ATXN2 (UniProt F8WB06)
inactive: [10] 0.187

CASC1 (UniProt Q6TDU7)
Sequence of UniProt Q6TDU7 (Q6TDU7 whole entry, looked up): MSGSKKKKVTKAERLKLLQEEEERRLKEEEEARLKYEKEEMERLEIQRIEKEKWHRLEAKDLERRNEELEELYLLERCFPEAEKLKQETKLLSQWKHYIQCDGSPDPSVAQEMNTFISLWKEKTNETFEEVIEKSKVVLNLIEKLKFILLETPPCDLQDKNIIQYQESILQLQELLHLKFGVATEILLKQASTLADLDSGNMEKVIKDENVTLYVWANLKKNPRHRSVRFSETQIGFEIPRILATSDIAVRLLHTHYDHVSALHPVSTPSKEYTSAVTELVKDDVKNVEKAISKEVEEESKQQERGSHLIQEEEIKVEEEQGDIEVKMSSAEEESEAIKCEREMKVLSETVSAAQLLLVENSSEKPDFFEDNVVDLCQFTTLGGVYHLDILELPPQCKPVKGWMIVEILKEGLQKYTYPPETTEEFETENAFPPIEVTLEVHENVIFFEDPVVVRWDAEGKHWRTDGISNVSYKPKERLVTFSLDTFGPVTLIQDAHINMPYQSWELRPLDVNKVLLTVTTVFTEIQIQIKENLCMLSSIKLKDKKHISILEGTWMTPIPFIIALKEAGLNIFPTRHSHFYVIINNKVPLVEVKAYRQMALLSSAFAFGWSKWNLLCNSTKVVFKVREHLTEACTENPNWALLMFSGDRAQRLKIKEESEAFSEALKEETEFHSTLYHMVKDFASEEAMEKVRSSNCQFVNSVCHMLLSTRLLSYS
inactive: [3] -0.03 | [4] 0.179 | [20] 0.24 | [6] 0.078 | [7] -0.093 | [12] 0.097
active: [16] 1.74

CCND3 (UniProt P30281)
Sequence of UniProt P30281 (P30281 whole entry, looked up): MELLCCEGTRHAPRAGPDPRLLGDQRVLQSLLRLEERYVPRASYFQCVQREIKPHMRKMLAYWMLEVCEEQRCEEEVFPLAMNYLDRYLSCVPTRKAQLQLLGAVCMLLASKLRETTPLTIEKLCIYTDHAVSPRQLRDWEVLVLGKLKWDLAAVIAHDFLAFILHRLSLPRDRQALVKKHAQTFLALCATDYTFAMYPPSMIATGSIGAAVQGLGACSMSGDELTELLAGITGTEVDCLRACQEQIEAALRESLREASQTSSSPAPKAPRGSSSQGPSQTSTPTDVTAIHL
inactive: [1] -0.034 | [2] 0.064 | [16] -0.03 | [3] 0.106 | [18] -0.228 | [19] 0.116 | [4] 0.033 | [20] 0.122 | [6] 0.039 | [7] 0 | [8] 0.032 | [9] -0.104 | [10] -0.063 | [11] -0.021 | [12] -0.067

ATG4D (UniProt Q86TL0)
inactive: [16] 0.072 | [3] 0.049 | [18] 0.047 | [19] -0.074 | [4] -0.142 | [20] -0.086 | [6] 0.049 | [7] 0.074 | [10] 0.319 | [11] -0.096 | [12] -0.052

CEP57L1 (UniProt Q8IYX8)
Sequence of UniProt Q8IYX8 (Q8IYX8 whole entry, looked up): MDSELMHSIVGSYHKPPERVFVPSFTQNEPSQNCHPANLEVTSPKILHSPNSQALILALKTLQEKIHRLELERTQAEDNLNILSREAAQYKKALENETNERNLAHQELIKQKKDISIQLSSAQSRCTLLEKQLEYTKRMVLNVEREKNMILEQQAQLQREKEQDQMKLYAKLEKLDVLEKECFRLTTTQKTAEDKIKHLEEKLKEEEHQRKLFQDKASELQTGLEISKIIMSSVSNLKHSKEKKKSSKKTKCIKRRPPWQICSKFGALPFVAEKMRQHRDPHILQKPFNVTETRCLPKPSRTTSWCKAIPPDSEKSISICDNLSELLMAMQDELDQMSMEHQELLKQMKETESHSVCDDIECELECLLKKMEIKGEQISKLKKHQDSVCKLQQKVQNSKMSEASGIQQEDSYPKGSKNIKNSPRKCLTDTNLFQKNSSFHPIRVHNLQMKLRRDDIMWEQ
inactive: [1] -0.064 | [2] 0.118 | [16] -0.021 | [3] -0.041 | [18] -0.013 | [19] 0.101 | [4] 0.35 | [20] -0.039 | [6] 0.171 | [7] -0.272 | [8] -0.049 | [9] 0.11 | [10] -0.191 | [11] -0.037 | [12] -0.044

C6orf120 (UniProt Q7Z4R8)
inactive: [1] 0.043 | [2] -0.014 | [16] 0.008 | [20] 0.013 | [5] -0.017 | [8] -0.003 | [10] 0.015 | [13] 0.126

CDC14A isoform 2 (UniProt Q9UNH5)
Sequence of UniProt Q9UNH5 (Q9UNH5 whole entry, looked up): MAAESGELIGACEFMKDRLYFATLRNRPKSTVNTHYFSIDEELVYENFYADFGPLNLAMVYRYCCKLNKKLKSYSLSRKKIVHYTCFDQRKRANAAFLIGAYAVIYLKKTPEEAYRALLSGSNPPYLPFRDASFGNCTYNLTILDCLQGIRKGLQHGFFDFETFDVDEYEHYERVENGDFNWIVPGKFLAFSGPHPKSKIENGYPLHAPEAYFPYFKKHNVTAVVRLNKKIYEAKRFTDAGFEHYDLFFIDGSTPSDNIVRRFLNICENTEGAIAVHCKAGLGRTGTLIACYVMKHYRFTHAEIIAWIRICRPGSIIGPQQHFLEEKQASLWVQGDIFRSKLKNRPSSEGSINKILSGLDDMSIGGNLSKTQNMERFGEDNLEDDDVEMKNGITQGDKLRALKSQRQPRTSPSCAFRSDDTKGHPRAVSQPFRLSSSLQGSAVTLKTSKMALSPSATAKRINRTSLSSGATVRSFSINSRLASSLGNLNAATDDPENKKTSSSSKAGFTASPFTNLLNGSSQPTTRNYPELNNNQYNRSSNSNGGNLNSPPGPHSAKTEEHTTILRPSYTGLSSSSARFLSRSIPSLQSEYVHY
inactive: [3] 0.082 | [4] -0.102 | [5] 0.107 | [6] -0.336 | [7] -0.135 | [9] -0.04 | [11] 0.145 | [12] 0.219 | [13] 0.006

CDAN1 (UniProt H3BPZ6)
inactive: [11] -0.172

BUD13 (UniProt Q9BRD0)
Sequence of UniProt Q9BRD0 (Q9BRD0 whole entry, looked up): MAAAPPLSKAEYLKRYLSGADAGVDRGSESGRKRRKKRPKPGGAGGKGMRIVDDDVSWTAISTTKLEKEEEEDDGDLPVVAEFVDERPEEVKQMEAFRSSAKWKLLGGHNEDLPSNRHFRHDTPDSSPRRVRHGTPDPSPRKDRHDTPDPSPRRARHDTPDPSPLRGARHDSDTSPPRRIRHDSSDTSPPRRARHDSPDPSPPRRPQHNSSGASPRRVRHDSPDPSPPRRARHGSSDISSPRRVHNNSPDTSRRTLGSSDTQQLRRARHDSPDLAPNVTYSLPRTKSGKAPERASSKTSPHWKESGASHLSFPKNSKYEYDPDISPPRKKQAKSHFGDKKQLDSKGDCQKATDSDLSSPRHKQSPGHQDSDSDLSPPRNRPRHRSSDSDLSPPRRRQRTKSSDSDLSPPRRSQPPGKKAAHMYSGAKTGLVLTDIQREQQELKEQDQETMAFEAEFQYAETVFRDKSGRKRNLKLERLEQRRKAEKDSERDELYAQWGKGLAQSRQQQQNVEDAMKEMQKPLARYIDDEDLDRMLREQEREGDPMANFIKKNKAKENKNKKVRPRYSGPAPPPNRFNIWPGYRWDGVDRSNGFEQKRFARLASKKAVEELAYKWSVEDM
inactive: [1] -0.04 | [2] -0.02 | [16] 0.054 | [3] 0.054 | [18] -0.046 | [19] -0.162 | [4] -0.066 | [20] 0.07 | [6] 0.033 | [7] 0.034 | [8] -0.051 | [9] -0.051 | [10] -0.219 | [11] 0.013 | [12] -0.013

BNIP3 (UniProt Q12983)
Sequence of UniProt Q12983 (Q12983 whole entry, looked up): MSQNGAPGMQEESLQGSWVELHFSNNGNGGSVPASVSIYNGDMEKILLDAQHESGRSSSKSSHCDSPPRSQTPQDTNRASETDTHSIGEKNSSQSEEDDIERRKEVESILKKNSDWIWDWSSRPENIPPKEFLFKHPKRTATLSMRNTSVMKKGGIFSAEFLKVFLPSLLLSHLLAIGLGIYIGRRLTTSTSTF
inactive: [1] -0.008 | [2] 0.036 | [16] -0.013 | [3] 0.028 | [18] 0.031 | [19] 0.02 | [4] 0.057 | [20] 0.04 | [5] 0.048 | [6] 0.032 | [7] 0.01 | [8] -0.002 | [9] -0.068 | [10] -0.002 | [11] 0.045 | [12] -0.047 | [13] 0.003

C9orf72 (UniProt Q96LT7)
Sequence of UniProt Q96LT7 (Q96LT7 whole entry, looked up): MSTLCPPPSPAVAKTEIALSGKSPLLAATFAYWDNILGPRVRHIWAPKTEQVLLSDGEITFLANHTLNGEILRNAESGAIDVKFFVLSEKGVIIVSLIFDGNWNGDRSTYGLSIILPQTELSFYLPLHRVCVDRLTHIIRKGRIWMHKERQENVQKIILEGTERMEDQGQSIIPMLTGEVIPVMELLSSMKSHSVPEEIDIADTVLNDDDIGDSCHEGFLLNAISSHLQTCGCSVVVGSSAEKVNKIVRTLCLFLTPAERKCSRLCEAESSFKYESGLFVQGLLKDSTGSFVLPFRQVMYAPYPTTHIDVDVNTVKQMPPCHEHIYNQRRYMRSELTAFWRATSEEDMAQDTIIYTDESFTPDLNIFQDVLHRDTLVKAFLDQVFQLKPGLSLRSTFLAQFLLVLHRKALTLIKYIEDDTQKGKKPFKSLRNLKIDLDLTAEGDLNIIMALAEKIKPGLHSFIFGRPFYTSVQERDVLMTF
inactive: [1] -0.043 | [2] 0.056 | [16] -0.01 | [3] -0.041 | [18] 0.056 | [19] -0.068 | [4] -0.042 | [20] -0.079 | [5] -0.004 | [6] -0.011 | [7] -0.021 | [8] 0.025 | [9] -0.066 | [10] 0.014 | [11] -0.003 | [12] -0.023 | [13] 0.038

CDK2 (UniProt P24941)
active: [5] 0.362
inactive: [1] -0.026 | [14] -0.152 | [2] 0.051 | [16] -0.003 | [3] 0.008 | [17] 0.237 | [18] 0.135 | [19] 0.004 | [4] 0.014 | [20] -0.031 | [6] -0.038 | [7] 0.006 | [8] -0.036 | [9] -0.026 | [10] -0.016 | [11] -0.017 | [12] -0.003 | [13] -0.015

BRD2 isoform 2 (UniProt P25440)
Sequence of UniProt P25440 (P25440 whole entry, looked up): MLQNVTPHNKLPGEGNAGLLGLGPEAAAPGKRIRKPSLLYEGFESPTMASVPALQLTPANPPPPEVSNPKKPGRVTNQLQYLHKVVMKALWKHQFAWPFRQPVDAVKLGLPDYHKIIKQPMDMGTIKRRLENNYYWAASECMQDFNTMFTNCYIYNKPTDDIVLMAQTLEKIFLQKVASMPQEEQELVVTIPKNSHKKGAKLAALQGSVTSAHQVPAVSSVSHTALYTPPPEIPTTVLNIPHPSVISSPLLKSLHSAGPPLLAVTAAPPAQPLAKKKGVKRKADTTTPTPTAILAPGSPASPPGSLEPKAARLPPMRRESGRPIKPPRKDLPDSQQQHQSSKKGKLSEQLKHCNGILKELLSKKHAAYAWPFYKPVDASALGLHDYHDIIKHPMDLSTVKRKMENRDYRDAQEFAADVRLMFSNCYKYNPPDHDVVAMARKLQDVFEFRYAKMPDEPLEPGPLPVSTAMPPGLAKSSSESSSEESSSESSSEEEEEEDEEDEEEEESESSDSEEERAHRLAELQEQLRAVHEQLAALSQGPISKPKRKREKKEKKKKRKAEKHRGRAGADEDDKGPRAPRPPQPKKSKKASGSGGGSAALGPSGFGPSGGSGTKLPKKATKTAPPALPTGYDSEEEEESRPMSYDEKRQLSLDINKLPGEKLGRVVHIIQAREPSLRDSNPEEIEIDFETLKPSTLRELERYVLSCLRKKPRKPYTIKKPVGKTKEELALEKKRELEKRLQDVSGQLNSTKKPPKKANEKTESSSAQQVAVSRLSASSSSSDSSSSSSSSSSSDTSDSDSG
inactive: [1] -0.039 | [2] 0.02 | [15] 0.036 | [16] 0 | [3] 0.109 | [17] -0.014 | [18] -0.134 | [19] -0.114 | [4] 0.003 | [20] 0.074 | [5] -0.041 | [6] -0.056 | [7] 0.021 | [8] 0.26 | [9] -0.025 | [10] 0.008 | [11] 0.056 | [12] 0.049 | [13] 0.105

CARHSP1 (UniProt H3BNU9)
inactive: [16] -0.215 | [20] 0.147 | [5] -0.005 | [9] -0.107 | [13] 0.107

BMT2 (UniProt Q1RMZ1)
inactive: [9] 0.586

C8orf88 (UniProt P0DMB2)
Sequence of UniProt P0DMB2 (P0DMB2 whole entry, looked up): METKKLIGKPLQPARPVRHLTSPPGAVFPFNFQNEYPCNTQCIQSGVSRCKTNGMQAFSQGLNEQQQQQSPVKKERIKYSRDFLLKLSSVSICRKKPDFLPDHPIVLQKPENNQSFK
inactive: [1] -0.006 | [2] -0.185 | [16] 0.028 | [3] -0.003 | [4] -0.013 | [20] -0.004 | [6] 0.06 | [7] 0.047 | [8] -0.05 | [10] 0.006 | [11] 0.052 | [12] 0.022
